# PubChem BioAssay AID940 (Emory University Molecular Libraries Screening Center, 2007)
# Among all 260,000 compounds or so, about 2,200 (0.85%) were called active. This excerpt belongs to a sample that is enriched for actives. Values without a mark were called inactive.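 The calls were made as follows: active = compounds whose cAMP rise, as percent of the full-agonist control response, exceeds 60; inactive = the rest.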
# Target: Prostaglandin E2 receptor EP2 subtype (Homo sapiens) (UniProt P43116)
# Sequence (P43116 whole entry, looked up): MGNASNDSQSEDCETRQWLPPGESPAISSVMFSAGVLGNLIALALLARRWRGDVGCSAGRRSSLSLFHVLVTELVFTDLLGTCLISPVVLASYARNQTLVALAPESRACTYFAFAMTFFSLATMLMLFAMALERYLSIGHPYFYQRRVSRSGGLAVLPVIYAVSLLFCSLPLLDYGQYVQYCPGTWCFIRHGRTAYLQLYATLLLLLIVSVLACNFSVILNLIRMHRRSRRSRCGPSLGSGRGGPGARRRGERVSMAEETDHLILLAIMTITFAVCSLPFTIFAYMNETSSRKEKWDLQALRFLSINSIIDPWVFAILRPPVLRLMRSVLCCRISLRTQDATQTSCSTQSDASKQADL
# Assay: EP2 receptor modulators, cAMP readout, primary screen, cell-based, HTRF cAMP, PGE2 stimulation (AID 940);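 also: rat C6 glioma line stably carrying human EP2 under a CMV promoter; the protocol text gives 20 µM as final concentration; 100% = response of wells given 1 µM PGE2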
# Conditions: EP2-expressing cells, cAMP HTRF FRET, PGE2 co-stimulation; at 25 µM; stronger effect = higher value
row,SMILES,induction
1,CCOC(=O)CC(=O)CSc1nc(-c2ccccc2)cc(-c2ccc(Cl)cc2)c1C#N,9.52%
2,Cn1nnc2cc(NC(=O)Nc3ccc(F)cc3)ccc21,-20.8%
3,Cc1ccccc1-c1n[nH]c(=S)n1/N=C/c1ccc(-c2ccccc2Br)o1,77% (active)
4,O=C(Cc1cccs1)Nc1nnc(-c2ccccc2Cl)s1,-20%
5,CC1=CC(C)(C)N(C(=O)CSc2nccn2C)c2cc(C)ccc21,43.9%
6,CCCn1cnc2sc(C)c(-c3ccc(Cl)cc3)c2c1=O,36.5%
7,CCc1ccc2oc(=O)cc(CN3CCCCC3C)c2c1 (stereo not drawn),64.2% (active)
8,CCOC(=O)c1nnn(-c2nonc2OC)c1-c1ccccc1,11.4%
9,Cc1ccc(C(=O)c2c(NC(=O)c3ccncc3)sc3c2CCCC3)cc1,68.7% (active)
10,CC(C)c1nc(N2CCOCC2)c(C#N)c2c1COC(C)(C)C2,-103%
11,COc1cc2[nH]c(=O)c(C(=O)NCc3ccc4c(c3)OCO4)c(O)c2cc1OC,4.8%
12,Cc1cccc(Cn2c(N3CCN(c4ccccc4)CC3)nc3c2c(=O)n(C)c(=O)n3C)c1,67.6% (active)
13,CCOC(=O)c1c(-c2cccc(C)c2)csc1NC(=O)c1c(-c2ccccc2)noc1C,34.1%
14,Cn1c(COc2cccc3ccccc23)nnc1SCC(=O)Nc1ccccc1Cl,5.15%
15,Cn1c(=O)c2c(nc(N3CCN(c4ccccc4)CC3)n2CCC#N)n(C)c1=O,-28.3%
16,Cc1ccc2cc(C#N)c(SCC(=O)Nc3cccc(C)c3C)nc2c1,-15.3%
17,Cc1cc(C)c2[nH]c(=O)c(CN(Cc3ccco3)C(c3nnnn3C3CCCCC3)C(C)C)cc2c1 (stereo not drawn),25.3%
18,CC(C)(C)NC(=O)C(=O)NN=C1CCCCCCC1,27.3%
19,O=C(Nc1ccccc1N1CCN(C(=O)c2ccccc2)CC1)c1ccc2c(c1)OCO2,-6.37%
20,COc1ccc(CN(Cc2cc3c(cc2OC)OCO3)CC2CCCO2)c(OC)c1 (stereo not drawn),-3.15%
21,O=C(Nc1ccccc1N1CCN(c2ccccc2)CC1)c1cccc(F)c1,48.5%
22,Cc1ccc(NC(=O)CSc2nnnn2-c2ccc3c(c2)OCO3)cc1,-41.6%
23,CC(c1ccccc1)n1c(Br)nc2c1c(=O)n(C)c(=O)n2C (stereo not drawn),-1.23%
24,Cc1nc(NCCN)c(C#N)c2c1COC(C)(C)C2,14.1%
25,COCCCn1c(SCC(=O)Nc2cc(Cl)ccc2OC)nc2sc3c(c2c1=O)CCC3,-5.26%
26,O=C(CCSc1nc(-c2ccc3c(c2)OCO3)cc(C(F)(F)F)n1)NCc1ccncc1,-33.7%
27,CCOC(=O)C(C)n1nc(-c2ccccc2)c2ccccc2c1=O (stereo not drawn),49.3%
28,COc1ccc(C)c(Cn2c(-c3nonc3N)nc3ccccc32)c1,69% (active)
